Screening results from PubChem BioAssay.
Most compounds without a hit are left out; they make up all but 19% or so of the library.
ELG1 repair inh: blocks ELG1-dependent DNA repair in HEK293T cells. 330,000 tested, 2.3% active. AID 504467. Potency, µM (highest dose often 46.1 µM), without a hit: top-dose activity change, negative = inhibition, most hits filed as inhibitors. HEK293T ELG1-luciferase reporter, luminescence, 16 h; DNA damage induced by 5-fluorouridine; further: potency means the concentration at half of the fitted maximal effect; nearly all actives have a fitted effect of over 55% in size
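Quantitative HTS, concentration-response format. 2,000 cells/well co-treated with 5-fluorouridine and compound, 16 hr in 5% CO2 at 37 °C; ONE-Glo luminescence read after 30 min.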
HT1080NT lethal: kills 2HG-producing HT-1080-NT fibrosarcoma cells; AID 686970; 360,000 tested, 1.6% active; HT-1080-NT fibrosarcoma viability, CellTiter-Glo ATP luminescence, 48 h; Potency, µM (doses to about 46.1 µM), inactives show at the top dose activity, negative = less viability, most hits filed as cytotoxic;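 further: NT is the 2HG producing partner of a matched IDH1 knockdown line; potency means the concentration at half of the fitted maximal effect; 0% = DMSO-treated cells and -100% = media-only wells without cells; nearly all actives have a fitted effect of over 55% in size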
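Compounds were tested in concentration-response format on HT-1080-NT cells for 48 hours at 37 degrees C. Cell viability came from CellTiter-Glo luminescence; curves were classified by r2, response magnitude and activity.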
IL1B secr inh: inflammasome signaling inhibition, IL-1 beta readout | THP-1 LPS/ATP IL-1B secretion, AlphaLISA, 16 h; stronger effect = lower value | activity change, % at 57.5 µM | 360,000 tested, 4.7% active | AID 743279; in the data active means activity change below about -50%; inconclusive means mostly about -30% to -49%
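THP-1 cells pretreated 1 hr with compounds (up to 57.5 uM final), then stimulated with LPS (250 ng/mL final) plus ATP (1.25 mM final); secreted IL-1B measured by AlphaLISA after 16 hr, decreased signal indicating inhibition.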
HT1080 IDH1KD tx: kills HT-1080 cells with IDH1 knockdown; HT-1080 IDH1 knockdown viability, ATP luminescence, 48 h; Potency, µM (titrated, usually from 46.1 µM), without a hit: at the highest dose activity, negative = toxicity, hits mostly cytotoxic; 360,000 tested, 2% active;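 further: potency means the concentration at half of the fitted maximal effect; 0% = DMSO wells and -100% = cell-free medium wells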
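Assay cells: HT-1080 with IDH1 knockdown, 750 per well, RPMI/5% FBS. Exposure: 48 h at 37 °C following 2 h pre-incubation. Read: CellTiter-Glo luminescence; fitted concentration-response, curve class assigned.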
DT40 TDP1 no CPT: qHTS for Inhibitors of human tyrosyl-DNA phosphodiesterase 1 (TDP1): qHTS in cells in absence of CPT; DT40 Tdp1-/- hTDP1 cells, no CPT, ATP luminescence, 48 h; Potency, µM (doses to about 46.2 µM), inactives show at the highest dose activity change, negative = growth inhibition, actives largely listed as inhibitors; 420,000 tested, 15% active; AID 686978, 2013; further: potency means the concentration at half of the fitted maximal effect; nearly all actives have a fitted effect of over 55% in size
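Readout: luminescence from CellTiter-Glo after 30 min in the dark at RT. Cells: DT40 Tdp1-/- with stable hTDP1, 400/well. Exposure: compounds alone, ≥48 hr, 37 °C.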
TDP1 cell CPT: DT40-hTDP1 cell growth loss with CPT; chicken DT40 Tdp1-/-;hTDP1 cells + 20 nM CPT, ATP luminescence, 48 h; Potency, µM (highest dose often 46.2 µM), inactives show at the highest dose activity change, negative = growth inhibition, usual class: inhibitors; 420,000 tested, 12% active; AID 686979; further: potency means the concentration at half of the fitted maximal effect; nearly all actives have a fitted effect of over 55% in size
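Cell growth measured by CellTiter-Glo luminescence after a minimum 48 h, 37 C compound exposure with 20 nM CPT in Tdp1-knockout DT40 cells stably expressing hTDP1, seeded 400/well; qHTS titration format.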
* marks the source's active call; other numbers are inactive results; i = inactive; ? = inconclusive; . = not tested or not shown; [ ] = dose if it differs, or a comment. Unless noted, the call rests on the fitted dose curve; in most records, active means well fitted curve in the direction sought with a large enough effect; inconclusive means small, poorly fitted or top-dose-only effect, or another doubt; inactive means no such curve, though single readings can be large; an effect the other way counts as inactive or inconclusive. Unless noted, on the % scale 0 is the no-effect control and ±100 the full control effect.

SMILES | ELG1 repair inh | HT1080NT lethal | IL1B secr inh | HT1080 IDH1KD tx | DT40 TDP1 no CPT | TDP1 cell CPT
COc1ccc(C(=O)NC2CCSc3ccccc32)cc1F (stereo unspecified) | 0% | -1% | 10 | -2% | ? | -24%
COC(=O)c1sccc1NC(=O)CC1C(=O)NCCN1C(=O)c1ccc(N(C)C)cc1 (stereo unspecified) | 8% | 10% | 20 | 2% | -11% | 0%
CC(C)NC(=O)C1C(c2ccccc2)=Nc2ccccc2N1C(=O)c1cc(Cl)cc(Cl)c1 (stereo unspecified) | . | 16µM* | 1 | 16µM* | ? | 23µM*
Cc1n[nH]c(=O)c2c(NC(=O)CSc3ccccc3Cl)oc(C)c12 | -1% | 10% | -8 | 32% | -21% | 5%
O=S(=O)(c1cccc2ccccc12)N1CCN(c2nc(-c3cccs3)nc3ccccc23)CC1 | . | 7% | . | 20% | 10µM* | ?
COCCn1c(=O)[nH]c2cc(C(=O)N3CCN(c4cccc(Cl)c4)CC3)ccc2c1=O | ? | 11% | -26 | -4% | 9.2µM* | 23µM*
CCCN(CC(=O)Nc1ccccc1OC)C(=O)c1nc2nc(C)ccn2n1 | -14% | -3% | 3 | 22% | 6% | 3%
O=C1c2ccccc2C(=O)N1c1cccc(N2C(=O)c3ccccc3C2=O)n1 | . | . | . | . | -2% | 12%
O=C(Cn1c(-c2cncs2)nc2ccccc21)NCc1ccccc1 | -4% | 3% | -5 | 4% | -8% | 7%
CCCCCCCNC(=O)C1(CC2CC(c3cccc(Br)c3)=NO2)CCN(C(=O)CCCCCBr)CC1 (stereo unspecified) | ? | 16µM* | ? | ? | 26µM* | 23µM*
Cc1ccccc1OCC(=O)N(Cc1ccco1)c1c(N)n(Cc2ccccc2)c(=O)[nH]c1=O | 20% | 10% | 0 | 2% | -13% | -18%
COc1ccc(CNC(=O)c2ccc3[nH]c(C)c(C)c3c2)c(OC)c1 | . | . | . | . | ? | -9%
COc1ccc(N2CCN(C(=O)c3ccc4c(c3)[nH]c(=S)n3c5ccccc5nc43)CC2)cc1 | -16% | . | . | . | . | .
CC(=O)NCCc1ccc(S(=O)(=O)Nc2ccc3c(c2)OCCO3)cc1 | . | 9% | 40 | 3% | -28% | 10%
Cc1ccc(S(=O)(=O)Nc2ccc(-n3c(C)nc4ccccc4c3=O)cc2)cc1 | 10% | -10% | ? | -16% | -14% | -23%
O=[N+]([O-])c1cccc(/C=N/Nc2cc(N3CCOCC3)ncn2)c1 | 13% | -3% | -68* | 13% | ? | ?
Cc1ccc(NC2=NC(c3ccccc3)n3c(nc(C)cc3=O)N2)c(C)c1 (stereo unspecified) | 1% | 21% | -74* | -10% | -7% | -14%
CN1CC(=O)NC1=NC(=O)C12CC3CC(CC(C3)C1)C2 | -16% | -17% | 5 | -19% | 18µM* | ?
O=[N+]([O-])c1ccccc1CNC1CCCc2ccccc21 (stereo unspecified) | 8% | 3% | -30 | -4% | ? | 3%
Cc1oc(CC(C)C)cc1C(=O)Nc1cccc2ccccc12 | -4% | -23% | 13 | ? | -30% | -29%
Cc1ccc(C(=O)NNC(=O)c2ccco2)cc1 | ? | -6% | -9 | 3% | 4% | -4%
O=C(Nc1cccc(C(=O)OCc2cc(=O)n3c4c(sc3n2)CCCC4)c1)c1ccc(Cl)cc1 | . | . | . | . | -20% | ?
CCC1(C)CC2(CCCN(CCC(=O)c3ccccc3)C2)CCO1 (stereo unspecified) | -11% | 3% | 1 | 5% | 3.3µM* | 3.7µM*
Oc1ccc(-c2cn3ccccc3n2)cc1O | ? | -9% | 4 | -9% | 13µM* | 26µM*
CCc1cc2c(NCC3CCCO3)nc(C)nc2s1 (stereo unspecified) | ? | -14% | 4 | -1% | ? | 13µM*
SMILES | ELG1 repair inh | HT1080NT lethal | IL1B secr inh | HT1080 IDH1KD tx | DT40 TDP1 no CPT | TDP1 cell CPT
COc1cc(C(=O)/C=C/Nc2ccc(NC(C)=O)cc2)cc(OC)c1OC | ? | ? | -20 | 18µM* | ? | ?
O=C(NCC(c1ccc(Cl)cc1)N1CCCCC1)c1ccc(F)cc1 (stereo unspecified) | . | . | . | . | 13µM* | 13µM*
O=C(/C=C/c1ccc(O)c(O)c1)c1ccccc1O | ? | -7% | -93* | -24% | ? | 12µM*
Cc1cccc(CNC(=O)Cn2nc(C)c3nn(-c4ccc(Cl)cc4)c(C)c3c2=O)c1 | . | . | . | . | 18µM* | 21µM*
CCCNC(=O)c1ccc(C)c(NC(=O)C2=C(C)OCCS2)c1 | 2% | ? | 6 | 18% | -23% | 19%
CCOC1CCCc2oc(-c3ccc(N(C)C)cc3)c(C(=O)OC)c21 (stereo unspecified) | . | ? | 17 | ? | ? | ?
CCS(=O)(=O)c1ccc2oc(Nc3ccc(C(C)C)cc3)nc2c1 | 13% | -11% | -7 | -10% | 23µM* | 16µM*
CC(C)(C)c1ccc(C(=O)NCCC(=O)N2CCC3(CC2)NCCc2[nH]cnc23)cc1 | 0% | 5% | 9 | 4% | 12% | -1%
Cc1cc2oc3c(c(=O)c2cc1C)C1(C(=O)N(C)c2ccccc21)N(CCO)C3=O (stereo unspecified) | . | . | . | . | 2% | -22%
COc1ccc(OC)c(CN2CCN(C(=O)c3cccc(S(=O)(=O)Nc4ccc(C)cc4)c3)CC2)c1 | ? | -3% | -53* | -11% | ? | 26µM*
COC(=O)[C@@]12C[C@@H](CC(=O)NCCC(C)C)C(=O)N(Cc3ccccc3)C1=CCC(C)(C)C2 | . | 0% | ? | -10% | ? | ?
COc1ccccc1C1CC(=O)Oc2c(C(C)C)ccc(C)c21 (stereo unspecified) | 1% | -5% | 0 | 6% | -25% | -11%
Cc1cccc(NC(=S)NCC(C)CSc2ccc(Cl)cc2)c1 (stereo unspecified) | ? | ? | -9 | ? | 16µM* | ?
Cc1ccc(SCc2nc3ccccc3[nH]2)cc1 | ? | 0% | -20 | -4% | ? | ?
